Laboratory results taken from PubChem BioAssay (Tox21).
Inconclusive results are not listed. Calls of active or inactive are those of the source. Calls come from the whole dose curve; as a rule, active = well fitted curve in the direction sought with a large enough effect in the repeat runs; inconclusive = weak or mixed curves; inactive = no such curve, though single readings can be large; an effect the other way counts as inactive or inconclusive.

How the values were obtained:
[1] = A CellTox Green Cytotoxicity Assay to monitor cytotoxicity in HEK293 cells - 24 hour (AID 1224875); note: series mostly up to about 77 µM; nearly all actives have a fitted effect of over 45% in size
Outline: (§1)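 Tox21 screen in HEK293: membrane-impermeant cyanine dye fluoresces on binding dead-cell DNA; compound pinned 5 h post-seeding, plates held at 37 C, signal read repeatedly through 40 h.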

[2] = A CellTox Green Cytotoxicity Assay to monitor cytotoxicity in HepG2 cells - 16 hour (AID 1224876); note: nearly all actives have a fitted effect of over 45% in size
Outline: (§2)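 Measurements at 0, 8, 16, 24, 32 and 40 h of treatment captured CellTox Green fluorescence in HepG2 cells that had been co-plated with reagent and preincubated 5 h at 37 C/5% CO2.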

[3] = qHTS RealTime-Glo MT Cell Viability Assay in HepG2 cells - 32 hour (AID 1224877); note: nearly all actives have a fitted effect of over 55% in size
Outline: (§3)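 Compound treatment began 5 h after plating HepG2 cells (600/well) with NanoLuc luciferase and prosubstrate. Plates stayed at 37 C for 40 h; luminescence was captured at six time points, 0 h through 40 h.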

[4] = A CellTox Green Cytotoxicity Assay to monitor cytotoxicity in HepG2 cells - 24 hour (AID 1224878); note: nearly all actives have a fitted effect of over 45% in size
Outline: as §2

[5] = A CellTox Green Cytotoxicity Assay to monitor cytotoxicity in HepG2 cells - 40 hour (AID 1224879); note: nearly all actives have a fitted effect of over 40% in size
Outline: as §2

[6] = qHTS RealTime-Glo MT Cell Viability Assay in HEK293 cells - 0 hour (AID 1224880); note: top concentration of the series differs between compounds; nearly all actives have a fitted effect of over 45% in size
Outline: (§4)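 HEK293 + NanoLuc + prosubstrate, 600 cells/well; 5 h, 37 C/5% CO2; compound 23 nL in DMSO by pintool; 37 C; luminescence read at 0, 8, 16, 24, 32 and 40 h time points.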

[7] = A CellTox Green Cytotoxicity Assay to monitor cytotoxicity in HEK293 cells - 32 hour (AID 1224881); note: nearly all actives have a fitted effect of over 40% in size
Outline: as §1

[8] = A CellTox Green Cytotoxicity Assay to monitor cytotoxicity in HepG2 cells - 0 hour (AID 1224882); note: nearly all actives have a fitted effect of over 35% in size
Outline: as §2

[9] = A CellTox Green Cytotoxicity Assay to monitor cytotoxicity in HepG2 cells - 32 hour (AID 1224883); note: nearly all actives have a fitted effect of over 50% in size
Outline: as §2

[10] = A CellTox Green Cytotoxicity Assay to monitor cytotoxicity in HEK293 cells - 8 hour (AID 1224884); note: nearly all actives have a fitted effect of over 35% in size
Outline: as §1

[11] = qHTS RealTime-Glo MT Cell Viability Assay in HepG2 cells - 16 hour (AID 1224885); note: nearly all actives have a fitted effect of over 50% in size
Outline: as §3

[12] = qHTS RealTime-Glo MT Cell Viability Assay in HEK293 cells - 24 hour (AID 1224886); note: nearly all actives have a fitted effect of over 50% in size; note: potency is the fitted concentration of half-maximal effect; for activity change, negative = cytotoxicity: top concentration of the series differs between compounds
Outline: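 Quantitative high-throughput screen of the Tox21 10K library in HEK293: cells and RealTime-Glo reagents plated together, compound added at 5 h, luminescence monitored through 40 h at 37 C.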

[13] = qHTS RealTime-Glo MT Cell Viability Assay in HEK293 cells - 8 hour (AID 1224887); note: top concentration of the series differs between compounds; nearly all actives have a fitted effect of over 50% in size
Outline: as §4

[14] = A CellTox Green Cytotoxicity Assay to monitor cytotoxicity in HEK293 cells - 16 hour (AID 1224888); note: nearly all actives have a fitted effect of over 35% in size
Outline: as §1

[15] = qHTS RealTime-Glo MT Cell Viability Assay in HepG2 cells - 0 hour (AID 1224889); note: nearly all actives have a fitted effect of over 50% in size
Outline: as §3

[16] = A CellTox Green Cytotoxicity Assay to monitor cytotoxicity in HepG2 cells - 8 hour (AID 1224890); note: nearly all actives have a fitted effect of over 45% in size
Outline: as §2

[17] = qHTS assay to identify small molecule antagonists of the estrogen receptor alpha (ER-alpha) signaling pathway using the BG1 cell line in the presence of 0.1 nM 17-beta-estradiol - cell viability counter screen (AID 1259241); note: nearly all actives have a fitted effect of over 40% in size
Outline: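 VM7Luc4E2 cells (endogenous full-length ER-alpha, 4xERE-luciferase), cultured 5 days in charcoal-stripped serum, exposed to compounds with 0.1 nM 17beta-estradiol (final) for 22 hr at 37C. Viability read in same wells as live-cell protease fluorescence after 30 min.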

[18] = qHTS assay to identify small molecule antagonists of the androgen receptor (AR) signaling pathway using the MDA cell line in the presence of 0.5 nM R1881 - cell viability counter screen (AID 1259242); note: nearly all actives have a fitted effect of over 45% in size
Outline: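 Concentration-response screen of compounds for toxicity in MDA-kb2 reporter cells: 16 hr at 37C with 0.5 nM R1881, endpoint live-cell protease fluorescence measured in the reporter wells.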

[19] = target: Androgen receptor (Homo sapiens) (UniProt P10275); test: qHTS assay to identify small molecule antagonists of the androgen receptor (AR) signaling pathway using the MDA cell line in the presence of 0.5 nM R1881 (AID 1259243); note: nearly all actives have a fitted effect of over 50% in size
Outline: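 With R1881 held at 0.5 nM (final), compound effects on MMTV-luciferase expression in MDA-kb2 cells were scored by luminescence after a 16 hr, 37C incubation.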

[20] = target: Estrogen receptor (Homo sapiens) (UniProt P03372); test: qHTS assay to identify small molecule antagonists of the estrogen receptor alpha (ER-alpha) signaling pathway using the BG1 cell line in the presence of 0.1 nM 17-beta-estradiol (AID 1259244); note: nearly all actives have a fitted effect of over 50% in size
Outline: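 Compounds were tested against 0.1 nM (final) 17beta-estradiol in VM7Luc4E2 cells, which express full-length ER-alpha and an ERE-luciferase reporter; luminescence was recorded following 22 h exposure.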
% is set by controls: 0 for no effect and ±100 for the full control effect.

Sequence of Androgen receptor (Homo sapiens) (P10275 whole entry, looked up): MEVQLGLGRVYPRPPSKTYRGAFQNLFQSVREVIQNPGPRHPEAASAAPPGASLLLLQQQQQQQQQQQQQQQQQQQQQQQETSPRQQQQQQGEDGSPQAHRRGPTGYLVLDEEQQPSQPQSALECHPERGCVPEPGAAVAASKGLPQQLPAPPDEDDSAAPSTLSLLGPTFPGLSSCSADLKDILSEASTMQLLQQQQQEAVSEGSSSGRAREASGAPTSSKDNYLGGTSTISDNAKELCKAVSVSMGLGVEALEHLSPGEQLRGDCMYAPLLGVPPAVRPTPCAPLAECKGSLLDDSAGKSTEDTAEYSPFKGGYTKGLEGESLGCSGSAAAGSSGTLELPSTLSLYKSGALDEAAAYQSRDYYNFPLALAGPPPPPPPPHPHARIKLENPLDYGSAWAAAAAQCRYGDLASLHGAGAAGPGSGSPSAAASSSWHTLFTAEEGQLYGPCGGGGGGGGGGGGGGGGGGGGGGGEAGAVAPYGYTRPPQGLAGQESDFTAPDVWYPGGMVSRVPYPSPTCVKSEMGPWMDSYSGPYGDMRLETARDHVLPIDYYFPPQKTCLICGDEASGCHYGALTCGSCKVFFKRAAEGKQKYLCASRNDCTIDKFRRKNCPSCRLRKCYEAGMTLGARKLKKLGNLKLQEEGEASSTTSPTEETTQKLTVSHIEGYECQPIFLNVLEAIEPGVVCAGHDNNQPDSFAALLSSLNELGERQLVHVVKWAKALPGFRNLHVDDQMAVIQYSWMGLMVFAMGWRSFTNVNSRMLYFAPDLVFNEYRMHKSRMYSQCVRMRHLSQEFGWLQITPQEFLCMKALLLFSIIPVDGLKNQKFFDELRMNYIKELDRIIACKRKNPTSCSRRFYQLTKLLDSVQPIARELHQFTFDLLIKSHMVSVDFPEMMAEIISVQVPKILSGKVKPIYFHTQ
Sequence of Estrogen receptor (Homo sapiens) (P03372 whole entry, looked up): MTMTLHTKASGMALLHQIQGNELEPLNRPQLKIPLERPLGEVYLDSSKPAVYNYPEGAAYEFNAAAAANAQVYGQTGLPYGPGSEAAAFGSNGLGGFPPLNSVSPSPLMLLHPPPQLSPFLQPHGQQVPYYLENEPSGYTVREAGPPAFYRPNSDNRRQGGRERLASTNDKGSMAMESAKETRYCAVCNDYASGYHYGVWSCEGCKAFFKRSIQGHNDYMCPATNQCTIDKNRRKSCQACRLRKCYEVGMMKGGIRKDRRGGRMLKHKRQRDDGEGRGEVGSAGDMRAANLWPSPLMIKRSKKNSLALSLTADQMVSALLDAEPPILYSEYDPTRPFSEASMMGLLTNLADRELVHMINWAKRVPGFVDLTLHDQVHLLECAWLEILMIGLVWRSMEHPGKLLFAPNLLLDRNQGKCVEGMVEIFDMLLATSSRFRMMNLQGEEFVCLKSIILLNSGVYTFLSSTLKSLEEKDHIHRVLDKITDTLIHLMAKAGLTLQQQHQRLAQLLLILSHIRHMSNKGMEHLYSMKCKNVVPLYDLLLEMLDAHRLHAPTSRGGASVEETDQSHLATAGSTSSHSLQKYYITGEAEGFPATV

CCCCCCCCc1ccc(Nc2ccc(CCCCCCCC)cc2)cc1
inactive: Potency [1] | Potency [2] | Potency [3] | Potency [4] | Potency [5] | Potency [6] | Potency [7] | Potency [8] | Potency [9] | Potency [10] | Potency [11] | Potency [12] | Potency [13] | Potency [14] | Potency [15] | Potency [16] | Potency [17] | Potency [18] | Potency [19] | Potency [20]

CN1CCN(C)CC1
inactive: Potency [1] | Potency [2] | Potency [3] | Potency [4] | Potency [5] | Potency [6] | Potency [7] | Potency [8] | Potency [9] | Potency [10] | Potency [11] | Potency [12] | Potency [13] | Potency [14] | Potency [15] | Potency [16] | Potency [17] | Potency [19] | Potency [20]

Nc1ccc(F)c([N+](=O)[O-])c1
inactive: Potency [1] | Potency [2] | Potency [3] | Potency [4] | Potency [5] | Potency [6] | Potency [7] | Potency [8] | Potency [9] | Potency [10] | Potency [11] | Potency [12] | Potency [13] | Potency [14] | Potency [15] | Potency [16] | Potency [17] | Potency [18] | Potency [20]

C[C@H]1O[C@@H](O[C@H]2CC[C@@]3(C)[C@H](CC[C@@H]4[C@@H]3C[C@@H](O)[C@]3(C)[C@@H](C5=CC(=O)OC5)CC[C@]43O)C2)C[C@H](O)[C@@H]1O[C@H]1C[C@H](O)[C@H](O[C@H]2C[C@H](O)[C@H](O[C@@H]3O[C@H](CO)[C@@H](O)[C@H](O)[C@H]3O)[C@@H](C)O2)[C@@H](C)O1
inactive: Potency [1] | Potency [2] | Potency [3] | Potency [4] | Potency [5] | Potency [6] | Potency [7] | Potency [8] | Potency [9] | Potency [10] | Potency [11] | Potency [13] | Potency [14] | Potency [15] | Potency [16] | Potency [17] | Potency [18] | Potency [19] | Potency [20]
active: Potency [12] 268 nM

Oc1ccc2c(c1)CCC2
inactive: Potency [1] | Potency [2] | Potency [3] | Potency [4] | Potency [5] | Potency [6] | Potency [7] | Potency [8] | Potency [9] | Potency [10] | Potency [11] | Potency [12] | Potency [13] | Potency [14] | Potency [15] | Potency [16] | Potency [17] | Potency [18] | Potency [19] | Potency [20]

CCCC(C)C=O (stereo not drawn)
inactive: Potency [1] | Potency [2] | Potency [3] | Potency [4] | Potency [5] | Potency [6] | Potency [7] | Potency [8] | Potency [9] | Potency [10] | Potency [11] | Potency [12] | Potency [13] | Potency [14] | Potency [15] | Potency [16] | Potency [17] | Potency [18] | Potency [20]

COCCC(=O)OC
inactive: Potency [1] | Potency [2] | Potency [3] | Potency [4] | Potency [5] | Potency [6] | Potency [7] | Potency [8] | Potency [9] | Potency [10] | Potency [11] | Potency [12] | Potency [13] | Potency [14] | Potency [15] | Potency [16] | Potency [17] | Potency [18] | Potency [19]

C=C[Si](C)(C)Cl
inactive: activity change [1] -5.65% [at 6.97 µM, active compounds read high] | cytotoxicity increase [2] -13.5% [at 6.97 µM] | activity change, negative = cytotoxic [3] 9.18% [at 6.97 µM] | cytotoxicity [4] -14.5% [at 6.97 µM] | cytotoxicity increase [5] -18.2% [at 6.97 µM] | activity change, negative = cytotoxicity [6] -5.88% [at 6.97 µM] | cytotoxicity increase [7] -7.47% [at 6.97 µM] | cytotoxicity [8] -6.72% [at 6.97 µM] | cytotoxicity increase [9] -16.4% [at 6.97 µM] | cytotoxicity increase [10] -2.48% [at 6.97 µM] | activity change, negative = cytotoxic [11] -9.49% [at 6.97 µM] | activity change, negative = cytotoxicity [12] -3.65% [at 6.97 µM] | activity change, negative = cytotoxicity [13] -4.42% [at 6.97 µM] | activity change [14] -2.03% [at 6.97 µM, active compounds read high] | activity change, negative = cytotoxicity [15] -16.4% [at 6.97 µM] | cytotoxicity increase [16] -7.78% [at 6.97 µM] | activity change, negative = cytotoxicity [17] -11.6% [at 8.39 µM] | viability change, negative = cytotoxic [18] 0.0065% [at 8.39 µM]

CCc1cccc(C)c1N(C(=O)CS(=O)(=O)O)C(C)COC (stereo not drawn)
inactive: Potency [1] | Potency [2] | Potency [3] | Potency [4] | Potency [5] | Potency [6] | Potency [7] | Potency [8] | Potency [9] | Potency [10] | Potency [11] | Potency [12] | Potency [13] | Potency [14] | Potency [15] | Potency [16] | Potency [17] | Potency [18] | Potency [19] | Potency [20]

Brc1cc(Br)cc(Br)c1
inactive: Potency [1] | Potency [2] | Potency [3] | Potency [4] | Potency [5] | Potency [6] | Potency [7] | Potency [8] | Potency [9] | Potency [10] | Potency [11] | Potency [12] | Potency [13] | Potency [14] | Potency [15] | Potency [16] | Potency [17] | Potency [19] | Potency [20]

O=C1OCc2ccccc21
inactive: Potency [1] | Potency [2] | Potency [3] | Potency [4] | Potency [5] | Potency [6] | Potency [7] | Potency [8] | Potency [9] | Potency [10] | Potency [11] | Potency [12] | Potency [13] | Potency [14] | Potency [15] | Potency [16] | Potency [17] | Potency [18] | Potency [19] | Potency [20]
